Records with an inconclusive call do not appear. Active and inactive are the calls of the source. Unless noted, calls come from the whole dose curve; as a rule, active = well fitted curve in the direction sought with a large enough effect; inconclusive = small, poorly fitted or top-dose-only effect, or another doubt; inactive = no such curve, though single readings can be large; an effect the other way counts as inactive or inconclusive.
What was measured:
[1] = target: Cytochrome P450 3A4 (Homo sapiens) (UniProt P08684); experiment: qHTS Assay for Inhibitors and Substrates of Cytochrome P450 3A4 (AID 884); note: nearly all actives have a fitted effect of over 50% in size; note: potency is the fitted concentration of half-maximal effect; for activity change, negative = inhibition: % is set by controls: 0 for no effect and ±100 for the full control effect
Outline: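 Luminescent readout of luciferin produced by CYP3A4 (20 nM) dealkylation of Luciferin-PPXE, 25 uM (its KM). NADPH-driven reaction ran 60 min at RT after 10 min compound preincubation; data scaled to 57 uM ketoconazole as 100% inhibition.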

[2] = qHTS Assay for Lipid Storage Modulators (AID 1519; calls by dose curve; for activity change, negative = inhibition: % is set by controls: 0 for no effect and ±100 for the full control effect); settings: Drosophila S3 cells, BODIPY lipid droplet/cell ratio, laser cytometry, cells loaded with oleic acid; for activity change, negative = inhibition: at 57.5 µM (top of the series)
Outline: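 Cells seeded at 5,000 per well were treated with compounds over a concentration series and loaded with oleic acid (400 uM, as added). Lipid droplet fluorescence (488 nm excitation, 500-530 nm channel) was read by laser-scanning cytometry and normalized to 20 uM Triacsin C.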

[3] = target: DNA dC->dU-editing enzyme APOBEC-3G (Homo sapiens) (UniProt Q9HC16); experiment: qHTS for inhibitors of Vif-A3G interactions: Validation (AID 588379); note: 0% is about no effect
Outline: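 Yellow fluorescence (Ex 488, Em 500-530) of Vif-coexpressing HeLa A3G-eYFP cells, scanned by Acumen cytometer, reports blocked A3G degradation. Cells plated at 700/well overnight at 37 deg C before compound addition, then a further overnight compound incubation at 37 deg C.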

[4] = target: Cytochrome P450 3A4 (Homo sapiens) (UniProt P08684); experiment: qHTS Assay for Activators of Cytochrome P450 3A4 (AID 885); note: nearly all actives have a fitted effect of over 65% in size
Outline: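 Activators are scored by enhanced luminescence from CYP3A4 conversion of luciferin-PPXE (25uM, equal to KM) to luciferin, after 60 min at RT with an NADPH-regenerating system.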

[5] = Confirmation and Secondary Assay for Modulators of Hemoglobin Beta Chain Splicing at IVS2 654 locus (AID 910);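 note: HeLa cells stably carrying EGFP split by mutant beta-globin IVS2-654 intron; % of control where 0% means no effect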
Outline: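 HeLa cells stably expressing EGFP interrupted by β-globin IVS2-654 intron, seeded overnight in Opti-MEM/2% FCS, then treated 2 days at 37 °C. Restored splicing read as total peak GFP intensity per well by laser scanning cytometry (488 nm excitation, 500–520 nm emission); 500 nM antisense PNA as control.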

[6] = measured here: cell count channel max response
[7] = measured here: lipid channel max response

Cytochrome P450 3A4 (Homo sapiens), sequence (P08684 whole entry, looked up): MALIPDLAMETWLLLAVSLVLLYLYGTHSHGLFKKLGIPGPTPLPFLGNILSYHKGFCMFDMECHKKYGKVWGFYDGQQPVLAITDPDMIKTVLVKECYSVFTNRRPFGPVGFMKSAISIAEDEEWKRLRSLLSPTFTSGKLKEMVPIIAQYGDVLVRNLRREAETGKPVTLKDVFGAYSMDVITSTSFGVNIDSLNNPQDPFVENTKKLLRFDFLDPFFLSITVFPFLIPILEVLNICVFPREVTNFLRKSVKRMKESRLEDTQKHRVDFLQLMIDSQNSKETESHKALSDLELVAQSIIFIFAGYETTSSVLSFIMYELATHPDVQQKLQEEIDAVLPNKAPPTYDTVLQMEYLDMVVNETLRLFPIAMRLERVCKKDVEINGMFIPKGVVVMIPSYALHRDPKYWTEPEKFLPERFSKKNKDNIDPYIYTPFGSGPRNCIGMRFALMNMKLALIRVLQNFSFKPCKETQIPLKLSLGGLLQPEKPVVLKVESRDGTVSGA
DNA dC->dU-editing enzyme APOBEC-3G (Homo sapiens), sequence (Q9HC16 whole entry, looked up): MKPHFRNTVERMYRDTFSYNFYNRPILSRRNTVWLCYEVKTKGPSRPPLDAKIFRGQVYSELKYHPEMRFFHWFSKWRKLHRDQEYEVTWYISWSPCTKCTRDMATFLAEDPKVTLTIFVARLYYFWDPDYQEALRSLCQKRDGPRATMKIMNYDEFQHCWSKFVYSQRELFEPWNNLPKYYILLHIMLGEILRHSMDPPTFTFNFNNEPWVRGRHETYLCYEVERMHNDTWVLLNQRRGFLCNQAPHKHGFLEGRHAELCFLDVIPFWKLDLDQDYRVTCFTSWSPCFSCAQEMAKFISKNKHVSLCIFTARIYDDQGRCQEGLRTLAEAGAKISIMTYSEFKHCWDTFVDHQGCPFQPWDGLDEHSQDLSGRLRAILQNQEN

Compound | Potency [1] | activity change, negative = inhibition [2] | max response [2, 6] [%] | max response [2, 7] [%] | outcome [3] | Potency [4] | Potency [5]
C[C@H]1C(=O)O[C@H]2CCN3CC=C(COC(=O)[C@](C)(O)[C@@]1(C)O)C23 (some centres not stated) | inactive | -4.35% (inactive) | 5.67 | 3.38 | inactive | – | –
C=C1C/C(=C/C)C(=O)O[C@@H]2CCN3CC=C(COC(=O)[C@]1(C)O)[C@@H]23 | 15.8 µM (active) | 3.16% (inactive) | 6.54 | 10.1 | inactive | inactive | –
COc1cc2c(cc1OC)[C@]13CCN4CC5=CCOC6CC(=O)N2[C@@H]1[C@@H]6C5C[C@@H]43 (some centres not stated) | inactive | -2% (inactive) | -11.3 | -11.3 | inactive | – | –
O=c1cccc2n1CC1CC2CN(CCO)C1 (configuration not stated) | inactive | 3.63% (inactive) | 9.42 | 15.7 | inactive | – | –
CC1(C)C(O)CC(O)[C@]2(C)C1CC(O)[C@]1(C)C2CC[C@@]2(C)C(c3ccoc3)OC(=O)C3O[C@]312 (some centres not stated) | 12.6 µM (active) | 0.703% (inactive) | 12.6 | 16.1 | – | inactive | inactive
O=c1ccc2cc(OC3OC(CO)C(O)C(O)C3O)c(O)cc2o1 (configuration not stated) | – | -4.17% (inactive) | -25.8 | -27.2 | inactive | – | –
CC1(C)C(=O)C=C[C@@]2(C)C1=C(O)C(=O)[C@@]1(C)C2CC[C@@]2(C)C(c3ccoc3)C[C@H]3O[C@@]321 (some centres not stated) | 0.501 µM (active) | 0.256% (inactive) | 0.732 | 3.61 | – | inactive | inactive
CC1=C2C3OC(=O)[C@H](C)[C@H]3CC[C@@]2(C)C=CC1=O (some centres not stated) | – | 2.8% (inactive) | 25.6 | 29.5 | inactive | inactive | –

From PubChem BioAssay (NCATS)
